Measurements: the supplement of paper PMC6555819

Assays:
Assay in all cases: PBM binding z-score (relative to random genomic background probes); higher = stronger binding; sequences stand for … in GC…GCGATTGACAGCGTAGAATGAAGG
[1] = system: FXR:RXRa (NR concentration 270 nM, RXRa partner concentration 90 nM)
Method in brief: (§1)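 Ligand-free nuclear receptor dimers were applied to custom Agilent 4×180K protein-binding microarrays whose double-stranded probes carried direct-repeat seeds, single-nucleotide variants, half-site ablations and random human genomic background sequences in 34-nt variable regions. Incubation lasted 1 h. Binding z-scores were computed against the random background probes from regression-normalized fluorescence.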

[2] = system: LXRa:RXRa (NR concentration 270 nM, RXRa partner concentration 90 nM)
Method in brief: as §1

[3] = system: LXRa homodimer (NR concentration 270 nM)
Method in brief: as §1

[4] = system: LXRb:RXRa (NR concentration 270 nM, RXRa partner concentration 90 nM)
Method in brief: as §1

[5] = system: LXRb homodimer (NR concentration 270 nM)
Method in brief: as §1

[6] = system: PPARa:RXRa (NR concentration 270 nM, RXRa partner concentration 90 nM)
Method in brief: as §1

[7] = system: PPARg:RXRa (NR concentration 180 nM, RXRa partner concentration 90 nM)
Method in brief: as §1

[8] = system: PPARg:RXRa 270nM:90nM, anti-RXR (NR concentration 270 nM, RXRa partner concentration 90 nM)
Method in brief: as §1

[9] = system: PPARg:RXRa 30nM:10nM, anti-RXR (NR concentration 30 nM, RXRa partner concentration 10 nM)
Method in brief: as §1

[10] = system: PPARg:RXRa 90nM:30nM, anti-RXR (NR concentration 90 nM, RXRa partner concentration 30 nM)
Method in brief: as §1

[11] = system: PPARg:RXRa DBDmut IVT, anti-RXR (DBD mutation: RXRa K156A/R161A, NR concentration 270 nM, RXRa partner concentration 90 nM)
Method in brief: as §1

[12] = system: PPARg:RXRa IVT, anti-PPARg (NR concentration 270 nM, RXRa partner concentration 90 nM)
Method in brief: as §1

[13] = system: PPARg DBDmut:RXRa IVT, anti-PPARg (DBD mutation: PPARg1 K132A/R137A, NR concentration 270 nM, RXRa partner concentration 90 nM)
Method in brief: as §1

[14] = system: PPARg DBDmut IVT, anti-PPARg (DBD mutation: PPARg1 K132A/R137A, NR concentration 270 nM)
Method in brief: as §1

[15] = system: PPARg homodimer (NR concentration 180 nM)
Method in brief: as §1

[16] = system: PXR:RXRa (NR concentration 270 nM, RXRa partner concentration 90 nM)
Method in brief: as §1

[17] = system: PXR homodimer (NR concentration 270 nM)
Method in brief: as §1

[18] = system: RARa:RXR (NR concentration 270 nM, RXRa partner concentration 90 nM)
Method in brief: as §1

[19] = system: RARa homodimer (NR concentration 270 nM)
Method in brief: as §1

[20] = system: RARb:RXRa (NR concentration 270 nM, RXRa partner concentration 90 nM)
Method in brief: as §1

| Sequence | PBM binding z-score [1] | PBM binding z-score [2] | PBM binding z-score [3] | PBM binding z-score [4] | PBM binding z-score [5] | PBM binding z-score [6] | PBM binding z-score [7] | PBM binding z-score [8] | PBM binding z-score [9] | PBM binding z-score [10] | PBM binding z-score [11] | PBM binding z-score [12] | PBM binding z-score [13] | PBM binding z-score [14] | PBM binding z-score [15] | PBM binding z-score [16] | PBM binding z-score [17] | PBM binding z-score [18] | PBM binding z-score [19] | PBM binding z-score [20] |
| --- | --- | --- | --- | --- | --- | --- | --- | --- | --- | --- | --- | --- | --- | --- | --- | --- | --- | --- | --- | --- |
| AATCGGAGGACAAAGGTCAGAGCTACGCCAGTGA | 4.21 | 4.44 | 1.79 | 3.53 | 0.469 | 5.18 | 8.17 | 7.23 | 6.45 | 7.59 | 0.506 | 4.15 | 0.0778 | -0.0229 | 2.97 | 3.75 | 0.501 | 4.48 | 0.693 | 4.54 |
| ATATGTAGGTTTTCGGGTCATTCAGTTTGCGCAT | 3.26 | 2.94 | 1.41 | 3.14 | 1.57 | 4.19 | 3.95 | 4.14 | 1.9 | 3.5 | 5.6 | 5.42 | 1.9 | 1.31 | 2.39 | 4.14 | 8.75 | 3.74 | 1.72 | 2.17 |
| AGTCAAAGTTCATCTAGGTAGCGTAAGATATGCT | 6.22 | 6.03 | 4.76 | 3.76 | 1.66 | 4.61 | 6.29 | 6.38 | 3.49 | 5.38 | 0.422 | 2.98 | 1.02 | 1.02 | 2.55 | 4.98 | 6.74 | 3.75 | 1.85 | 4.8 |
| AATACAGGGTCACTAAGCCAGAGTAGGTACGAAT | 6.17 | 4.69 | 0.732 | 3.96 | 0.99 | 5.51 | 6.22 | 5.26 | 2.31 | 3.83 | 3.03 | 4.56 | 1.91 | 0.89 | 2.06 | 3.23 | 0.477 | 4.15 | 0.677 | 4.17 |
| AGTCAAAGTTCAGGACGAGGAAACGTAAAGCACG | 3.83 | 3.6 | 0.784 | 1.92 | 0.307 | 3.21 | 5.02 | 5.02 | 2.33 | 4.27 | -0.351 | 1.46 | 0.63 | 0.55 | 1.71 | 2.42 | 0.845 | 2.26 | -0.0138 | 4.25 |
| CAACCTAGGTCAAGGTCAAAGTCGGTTTGTGCCA | 6.38 | 5.56 | 3.63 | 4.92 | 1.07 | 5.51 | 5.92 | 5.74 | 2.75 | 4.69 | 4.85 | 5.78 | -0.338 | 0.164 | 3.33 | 5.19 | 1.48 | 5.29 | 0.703 | 5.17 |
| AGAATCAGGTTAAGATCAGGGAAACAGAATACAT | 0.729 | 0.662 | 0.295 | 0.799 | 0.474 | 1.68 | 1.18 | 1.05 | 0.692 | 0.624 | 2.26 | 2.1 | 1.36 | 1.33 | 1.01 | 0.297 | 1.14 | 0.552 | 1.62 | 1.1 |
| ATCGCAAGGTCGAGGTGAGTATAGAGAAAGGGAA | 1.56 | 0.947 | -0.582 | 0.995 | -0.275 | 2.5 | 1.05 | 0.957 | 0.1 | 0.379 | -0.0497 | 1.28 | 0.589 | -0.0017 | -0.0351 | 1.04 | -0.378 | 1.52 | -0.173 | 2.75 |
| TAGCCCAGGTCAGATCGGGCCAGTATACGCTATA | 2.34 | 1.3 | -0.26 | 0.735 | -0.412 | 1.86 | 0.632 | 0.728 | -0.392 | -0.038 | -0.572 | 1.18 | -0.255 | -0.724 | -0.165 | 1.48 | -0.562 | 1.11 | -0.626 | 2.91 |
| TCTATTAGTTGCTTAGGGCAACCGAAACAGCGGA | 0.577 | 0.582 | 0.0862 | 0.602 | 0.556 | 0.886 | -0.0516 | 1.87 | 3.56 | 2.88 | 2.15 | 0.552 | 0.453 | 1.28 | 0.448 | 0.524 | 0.123 | 0.386 | 0.367 | 0.946 |
| CGAACTAGGTCATCCAGGAGAGTGAATACATTGA | 3.98 | 2.66 | 0.805 | 1.98 | -0.132 | 4.89 | 7.72 | 6.23 | 3.86 | 5.76 | 7.67 | 8.61 | 1.76 | 0.981 | 2.19 | 1.34 | 0.448 | 2.31 | 0.76 | 3.78 |
| CCGACTAGGGCAAAGGTTACCATACTCAGTACGA | 2.31 | 2.04 | 0.518 | 2.49 | -0.304 | 6.31 | 11.2 | 8.96 | 9.02 | 9.62 | 5.49 | 6.42 | 0.866 | 0.896 | 2.04 | 2.23 | -0.079 | 3.59 | 0.449 | 2.85 |
| GCGACTGGGGCAAGGCAGGTTACCATAAGGTTGG | -0.183 | 0.247 | -0.418 | -0.0825 | -0.867 | 0.979 | 0.978 | 0.49 | -0.677 | 0.000745 | 3.58 | 3.12 | 0.704 | -0.934 | 0.688 | 0.207 | -0.567 | 0.854 | -0.915 | 0.95 |
| GGAACGAGGGCAGAGTTGATAGCATCTGTCGACG | -0.283 | -0.148 | -0.653 | -0.244 | -0.788 | 2.39 | 4.04 | 5.15 | 3.38 | 4.85 | 2.1 | 2.85 | 0.19 | -0.602 | 0.635 | -0.0229 | -0.145 | -0.365 | -0.977 | 1.68 |
| GCTAGTTGGTCATTAAAAGGTCACACACCGGTCG | 3.71 | 4.83 | 6.37 | 4.7 | 1.12 | 4.31 | 1.92 | 3.77 | 1.5 | 2.68 | 1.97 | 2.97 | -0.134 | 0.443 | 4.31 | 5.25 | 1.39 | 6.14 | 1.98 | 4.4 |
